This note sets out measurements from PubChem BioAssay (EPA / NIEHS).

Broadly, the AC50 is the concentration at which the activity in the assay is half-maximal.

Read-out in test [1]: Interleukin-1 alpha (IL1a), IL1A (gene 3552)
Nature of the test: BSK_KF3CT_IL1a: BioMAP Diversity Plus: KF3CT Assay for Interleukin-1 alpha (IL1a) Biomarker Activity (AID 2283070). The settings on record: primary human keratinocytes with fibroblasts; actives raise or lower the signal. Put shortly: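 Primary skin co-culture (keratinocytes, foreskin fibroblasts), 24 h exposure; ELISA for IL-1a; bidirectional curve fit vs DMSO.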

Read-out in test [2]: TIMP metallopeptidase inhibitor 2 (TIMP2), TIMP2 (gene 7077)
Nature of the test: BSK_KF3CT_TIMP2: BioMAP Diversity Plus: KF3CT Assay for TIMP metallopeptidase inhibitor 2 (TIMP2) Biomarker Activity (AID 2283071). The conditions noted are these: primary human keratinocytes with fibroblasts; actives raise or lower the signal. Put shortly:
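ELISA readout of TIMP-2 in keratinocyte plus foreskin fibroblast co-cultures (human skin primary cells), 24 h post-dose. Gain or loss of signal fitted relative to DMSO.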

Read-out in test [3]: Transforming growth factor beta 1 (TGFb1), TGFB1 (gene 7040)
In words: BSK_KF3CT_TGFb1: BioMAP Diversity Plus: KF3CT Assay for Transforming growth factor beta 1 (TGFb1) Biomarker Activity (AID 2283072). The conditions noted are these: primary human keratinocytes with fibroblasts; actives raise or lower the signal. Put shortly:
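Read-out: ELISA for TGF-b1 in keratinocyte/foreskin fibroblast human skin co-culture, 24 h after dosing; bidirectional curve fit vs DMSO baseline; gain or loss of signal scored.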

Read-out in test [4]: C-C motif chemokine 2 (Homo sapiens) (UniProt P13500)
In words: BSK_KF3CT_MCP1: BioMAP Diversity Plus: KF3CT Assay for Monocyte Chemoattractant Protein 1 (MCP1/CCL2) Biomarker Activity (AID 2283073). The settings on record: primary human keratinocytes with fibroblasts; actives raise or lower the signal. Put shortly:
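ELISA read-out of MCP-1, 24 h post-dose, in primary human skin keratinocytes co-cultured with fibroblasts. Parallel SRB staining monitors cytotoxicity; changes fitted both directions relative to DMSO.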

Read-out in test [5]: Matrix Metallopeptidase 9 (MMP9), MMP9 (gene 4318)
In words: BSK_KF3CT_MMP9: BioMAP Diversity Plus: KF3CT Assay for Matrix Metallopeptidase 9 (MMP9) Biomarker Activity (AID 2283074).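 On AC50: MMP9 protein level quantified by ELISA in the co-culture.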 The settings on record: primary human keratinocytes with fibroblasts; actives raise or lower the signal. Put shortly:
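ELISA read-out of MMP-9 at 24 h post-dosing in a co-culture of human skin keratinocytes and foreskin fibroblasts. Gain or loss of signal was fitted in both directions against DMSO.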

Read-out in test [6]: CD40, CD40 (gene 958)
Nature of the test: BSK_LPS_CD40: BioMAP Diversity Plus: LPS Assay for CD40 Biomarker Activity (AID 2283076). The conditions noted are these: primary human HUVEC with PBMC; actives raise or lower the signal. Put shortly:
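In the LPS system of human endothelial cells with peripheral blood mononuclear cells, CD40 levels were read by ELISA 24 h post-treatment. Signal changes in either direction were fitted against the DMSO baseline, with parallel SRB protein staining.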

Read-out in test [7]: E-selectin (Homo sapiens) (UniProt P16581)
Nature of the test: BSK_LPS_Eselectin: BioMAP Diversity Plus: LPS Assay for Eselectin Biomarker Activity (AID 2283077). The conditions noted are these: primary human HUVEC with PBMC; actives raise or lower the signal. Put shortly:
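E-selectin ELISA on LPS-stimulated endothelial cell/PBMC co-cultures, read 24 h post-treatment; gains and losses fitted against DMSO. Parallel SRB staining (0.1% SRB after 10% TCA fixation, 560 nm) flags overt cytotoxicity.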

Test [8] can be described thus: BSK_LPS_SRB: Viability Assessment in the BioMAP Diversity Plus: LPS Assay (AID 2283079).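 Further: total protein by sulforhodamine B absorbance as a cytotoxicity measure; measured one day after compound addition.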 The conditions noted are these: primary human HUVEC with PBMC. The essentials: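 SRB viability endpoint: cells fixed with 10% TCA, stained with 0.1% SRB, read at 560 nm, 24 h post-dose. HUVEC/PBMC co-culture; signal change in either direction scored relative to DMSO.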
Read-out in test [9]: Interleukin-1 alpha (IL1a), IL1A (gene 3552)
Nature of the test: BSK_LPS_IL1a: BioMAP Diversity Plus: LPS Assay for Interleukin-1 alpha (IL1a) Biomarker Activity (AID 2283080). The conditions noted are these: primary human HUVEC with PBMC; actives raise or lower the signal. The essentials:
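Readout is IL-1a level by ELISA, 24 h post-dose, fitted as gain or loss relative to DMSO. System: LPS-activated human primary co-culture of vascular endothelium and peripheral blood mononuclear cells, with parallel SRB total-protein cytotoxicity.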

Read-out in test [10]: Monocyte Chemoattractant Protein-1 (MCP1), CCL2 (gene 6347)
In words: BSK_LPS_MCP1: BioMAP Diversity Plus: LPS Assay for Monocyte Chemoattractant Protein-1 (MCP1) Biomarker Activity (AID 2283081). The settings on record: primary human HUVEC with PBMC; actives raise or lower the signal. Put shortly: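 Secreted MCP-1 read by ELISA at 24 h post-dosing in an LPS-activated co-culture of endothelial cells with peripheral blood mononuclear cells. Fits run in both directions, DMSO as baseline; parallel SRB staining tracks overt cytotoxicity.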

Test [11] in a line: BSK_LPS_PGE2: BioMAP Diversity Plus: LPS Assay for Prostaglandin E2 (PGE2) Biomarker Activity (AID 2283082). The conditions noted are these: primary human HUVEC with PBMC; actives raise or lower the signal. The essentials:
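ELISA read-out of PGE2 from human umbilical vein endothelial cells co-cultured with peripheral blood mononuclear cells under LPS, 24 h post-dose. Gain or loss of signal scored relative to DMSO baseline.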

Read-out in test [12]: Macrophage colony-stimulating factor (MCSF), CSF1 (gene 1435)
Nature of the test: BSK_LPS_MCSF: BioMAP Diversity Plus: LPS Assay for Macrophage colony-stimulating factor (MCSF) Biomarker Activity (AID 2283083). The settings on record: primary human HUVEC with PBMC; actives raise or lower the signal. The essentials: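 Bidirectional fitting against DMSO was applied to M-CSF levels read by ELISA at 24 h post-dose. The system pairs human umbilical vein endothelium with peripheral blood mononuclear cells; parallel SRB staining tracked cytotoxicity.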

Read-out in test [13]: Tissue Factor, F3 (gene 2152)
Nature of the test: BSK_LPS_TissueFactor: BioMAP Diversity Plus: LPS Assay for Tissue Factor Biomarker Activity (AID 2283084). The settings on record: primary human HUVEC with PBMC; actives raise or lower the signal. The essentials: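 Compound was added to an endothelial cell/PBMC co-culture, and after 24 h tissue factor (CD142) was read by ELISA. Gain or loss of signal was fitted against a DMSO baseline, and parallel SRB staining (560 nm) tracked overt cytotoxicity.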

Read-out in test [14]: Tumor necrosis factor (Homo sapiens) (UniProt P01375)
In words: BSK_LPS_TNFa: BioMAP Diversity Plus: LPS Assay for Tumour Necrosis Factor alpha (TNFa) Biomarker Activity (AID 2283085). The conditions noted are these: primary human HUVEC with PBMC; actives raise or lower the signal. The essentials: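 HUVEC/PBMC co-culture, LPS-stimulated; 24 h post-dose; TNFa by ELISA; gain or loss of signal fitted bidirectionally vs DMSO baseline.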

Read-out in test [15]: Vascular cell adhesion molecule 1 (VCAM1), VCAM1 (gene 7412)
In words: BSK_LPS_VCAM1: BioMAP Diversity Plus: LPS Assay for Vascular cell adhesion molecule 1 (VCAM1) Biomarker Activity (AID 2283086). The settings on record: primary human HUVEC with PBMC; actives raise or lower the signal. The essentials:
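ELISA read-out of VCAM-1 at 24 h post-dosing in an LPS-driven HUVEC/PBMC primary human co-culture; gain or loss of signal fitted bidirectionally against DMSO baseline. Cytotoxicity tracked in parallel cultures by SRB total-protein staining.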

Read-out in test [16]: CD38, CD38 (gene 952)
Nature of the test: BSK_SAg_CD38: BioMAP Diversity Plus: SAg Assay for CD38 Biomarker Activity (AID 2283087). The settings on record: primary human HUVEC with PBMC; actives raise or lower the signal. The essentials:
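Measures CD38 on a human endothelial/PBMC co-culture driven by SEB and TSST-1, 24 h after compound exposure, using ELISA with fluorescence detection; DMSO defines baseline for bidirectional curve fitting.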

Read-out in test [17]: CD69, CD69 (gene 969)
In words: BSK_SAg_CD69: BioMAP Diversity Plus: SAg Assay for CD69 Biomarker Activity (AID 2283089).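 On AC50: cell surface CD69 protein quantified by ELISA with fluorescence detection.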 The settings on record: primary human HUVEC with PBMC; actives raise or lower the signal. Put shortly:
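ELISA, fluorescence read-out: CD69 on human umbilical vein endothelial cell + PBMC co-culture, 24 h post-dosing. Gain or loss of signal fitted bidirectionally against DMSO baseline.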

Read-out in test [18]: CD40, CD40 (gene 958)
Nature of the test: BSK_SAg_CD40: BioMAP Diversity Plus: SAg Assay for CD40 Biomarker Activity (AID 2283088). The conditions noted are these: primary human HUVEC with PBMC; actives raise or lower the signal. Put shortly: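 CD40 is measured by fluorescence ELISA in an endothelial/PBMC primary human co-culture at 24 h post-dose. Fitting is bidirectional, DMSO baseline. Parallel SRB staining (560 nm) flags cytotoxicity.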

Active and inactive are the calls of the source. How the source made its calls: active means hit-call score of the fitted dose curve at least 0.9, where 1 is the maximum; inactive means score below 0.9.

Chain of Tumor necrosis factor (Homo sapiens) (P01375 whole entry, looked up): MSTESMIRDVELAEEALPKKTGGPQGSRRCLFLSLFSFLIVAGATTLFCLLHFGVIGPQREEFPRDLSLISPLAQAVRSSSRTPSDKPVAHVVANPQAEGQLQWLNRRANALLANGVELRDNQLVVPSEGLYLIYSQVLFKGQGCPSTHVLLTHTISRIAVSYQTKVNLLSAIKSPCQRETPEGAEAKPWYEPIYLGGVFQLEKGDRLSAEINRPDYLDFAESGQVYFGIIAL
Chain of E-selectin (Homo sapiens) (P16581 whole entry, looked up): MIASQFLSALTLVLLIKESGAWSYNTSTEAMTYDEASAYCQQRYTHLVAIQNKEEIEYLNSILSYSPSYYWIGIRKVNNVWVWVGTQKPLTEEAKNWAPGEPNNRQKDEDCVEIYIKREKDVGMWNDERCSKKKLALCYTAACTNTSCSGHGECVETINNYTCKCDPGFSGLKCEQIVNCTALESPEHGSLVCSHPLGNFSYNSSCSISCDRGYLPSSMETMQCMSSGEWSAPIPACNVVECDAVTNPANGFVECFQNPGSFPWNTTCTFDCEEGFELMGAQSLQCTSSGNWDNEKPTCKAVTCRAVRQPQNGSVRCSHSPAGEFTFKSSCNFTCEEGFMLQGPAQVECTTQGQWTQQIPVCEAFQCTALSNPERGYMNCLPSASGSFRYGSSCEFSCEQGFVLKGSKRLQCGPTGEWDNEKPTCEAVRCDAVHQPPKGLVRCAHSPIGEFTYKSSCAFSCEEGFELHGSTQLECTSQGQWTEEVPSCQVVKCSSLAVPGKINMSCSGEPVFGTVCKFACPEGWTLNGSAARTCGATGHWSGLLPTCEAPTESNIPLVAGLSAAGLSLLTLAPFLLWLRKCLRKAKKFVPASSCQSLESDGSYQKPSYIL

Regarding `CC=C(C)C=CC=C(C)C`, the AC50 was 0.016 µM (active) in test [1]; 20 µM (active) in test [5]; 7.42 µM (active) in test [6]; 20 µM (active) in test [15]; 13.7 µM (active) in test [16]; 18.7 µM (active) in [17]. In addition, the result in [2], in test [3], in test [4], in test [7], in test [8] and in test [9] was inactive. Also, the result in test [10], in test [11], in test [12], in test [13] and in [14] was inactive.

In the case of `CCOC(=O)/C=C\C(=O)OCC`, the outcome in test [1], in test [2], in test [3], in test [5], in test [6] and in test [7] was inactive. The outcome in test [8], in test [9], in test [10], in [11], in [12] and in test [14] was inactive. The result in test [15], in [16], in test [18] and in test [17] was inactive. For the same molecule, the AC50 in test [4] was 3.97 µM (active).

`Cc1ccc([N+](=O)[O-])cc1N`: the outcome in [1], in test [2], in test [3], in [4], in test [5] and in [6] was inactive. Besides, the outcome in [7], in [8], in test [9], in test [10], in test [11] and in [12] was inactive. Further, the outcome in [13], in test [14], in [15], in test [16] and in test [17] was inactive.
